# The full list was thinned out, with hits kept by preference.
# Pf Dd2 growth: qHTS Primary assay for Inhibitors of Plasmodium falciparum Dd2 growth in vitro; P. falciparum Dd2 growth, SYBR Green, 72 h; Potency, µM (series often up to 28.9 µM), inactives show at the top dose activity, negative = inhibition, actives largely listed as inhibitors; actives 4.3% (n = 120,000); active means well fitted inhibition curve with a large enough effect;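 further: plate controls were DMSO vehicle for no effect and reference drug for full effect; nearly all actives have a fitted effect of over 65% in size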
#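 Infected erythrocytes (Dd2, 0.3% parasitemia, 2.5% hematocrit final) are added to compound in RPMI-1640/Albumax II medium, grown 72 h at 37C in low oxygen, then lysed with saponin/Triton-X containing SYBR Green and read by fluorescence.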
# * marks the source's active call; other numbers are inactive results; i = inactive; [ ] = another dose, or the depositor's remark. Potency means the concentration at half of the fitted maximal effect.
SMILES,Pf Dd2 growth
CCCN(CC1CCOC1)S(=O)(=O)c1ccc(OC)c(Cl)c1 (centres undefined),i[5.79 µM]
CCC[C@H]1CN(S(=O)(=O)c2ccc(-c3ccn[nH]3)o2)C[C@@H]1N,i
COc1ccccc1-c1cc([C@H]2CN3CC[C@H]2C[C@@H]3COC(=O)Nc2ccc(C(C)C)cc2)nc(C)n1,13µM*
Cc1ccc(C)c(C(=O)N2CCC3(CC2)NC(=O)N(c2ccccc2)N3)c1,i
CC(C)c1nnc(C2CN(C(=O)Cc3ccccc3)CC23CCOCC3)o1 (centres undefined),23%
CN1CC(c2ccccc2)CC2(CCN(C(=O)c3ccccc3)CC2)C1 (centres undefined),i
CCCNC(=O)CC(c1ccccc1OC)c1c[nH]c2c(CC)cccc12 (centres undefined),i
CCn1cc(-c2ccncc2)cc1C(=O)N1CCOCC1,-4%
CCC1=NS(=O)(=O)c2cc(NC(=O)C3CC3)ccc2N1CCOC,-16%
O=C(NCc1ccccc1-n1cncn1)C12CNCC1CNC2 (centres undefined),-2%
COc1ccc(-c2noc(CCC(=O)Nc3ccc(C(F)(F)F)cc3)n2)cc1,-16%
CC(=O)N1CCc2c(nc(-c3ccccn3)nc2N(C)CCCN(C)C)C1,-2%
Cc1ccc(S(=O)(=O)NC[C@H]2C[C@@H]3CCN2C[C@@H]3c2cc(-c3ccccc3Br)nc(C)n2)cc1,i
CCCN(CC1CCOC1)C(=O)Nc1cccc(Cl)c1 (centres undefined),i[5.79 µM]
Cc1cc(=O)n(CC(=O)Nc2ccc(Br)cc2)c(N2CCN(c3ccccc3)CC2)n1,-11%
COc1ccc(CN2CCOC[C@H](Oc3ccc(C(F)(F)F)cn3)C2)cc1,-29%[44.1 µM]
COc1ccc(C(=O)NCC(c2ccc(N(C)C)cc2)N2CCOCC2)cc1 (centres undefined),46%
C#C[C@H]1CN2CC[C@H]1C[C@@H]2CNS(=O)(=O)c1ccc(OC)cc1,3.2µM*
CCOC(=O)C1CCCN(C(=O)CC(c2cccc([N+](=O)[O-])c2)c2c[nH]c3c(CC)cccc23)C1 (centres undefined),13µM*
CCOC(=O)c1c(C)n(-c2ccccc2)c2ccc(OC(=O)COc3ccccc3)cc12,43%
COc1ccc(OCc2cc(C(=O)N3CCN(CC4CC4)CC3)n[nH]2)c(Cl)c1,i
CC(=O)NCCC(=O)N1Cc2ccccc2CC2(CCCN2Cc2ccncc2)C1 (centres undefined),0%
CCC(CC)C(=O)NC[C@H]1C[C@@H]2CCN1C[C@@H]2c1cc(-c2ccco2)nc(C)n1,-30%[44.1 µM]
CN(C)CCNC(=O)c1nc2nc(-c3ccccc3)c(-c3ccc(Cl)cc3)cc2n1C,5µM*
Cc1cn2cc(C(=O)NCc3cn4c(n3)SCC4)ccc2n1,4%
SMILES,Pf Dd2 growth
CNC(=O)c1ccc2c(c1)n(Cc1ccc(OC)cc1)c(=O)c1ccnn12,-20%
CN1CCc2[nH]cnc2C12CCN(C(=O)c1cc(=O)[nH]c3ccccc13)CC2,-1%
CCc1noc(-c2cn(C3CCN(C(=O)c4cccn4C)CC3)nn2)n1,i
CCc1cc(=O)n(CC(=O)N2CCN(c3ccc(F)cc3)CC2)c(N2CCOCC2)n1,i
C[C@]1(CO)[C@H]2Cc3sc(NC(=O)C4CCCCC4)nc3[C@@H](CC(=O)O)[C@]2(C)CC[C@H]1O,-21%
O=C(NCCCc1ccccc1)C1(CCO)CCN(c2ncccn2)C1 (centres undefined),i
O=C1NC2(CCCN(Cc3ccccn3)C2)COc2ccccc21 (centres undefined),0.63µM*
O=C(NCCSc1c(-c2ccccc2)[nH]c2ccccc12)c1ccc(S(=O)(=O)N2CCOCC2)cc1,10µM*
Cc1cccc(CNC(=O)C2CCCCC(=O)N2)c1 (centres undefined),-15%
COc1ccc(-n2c(-c3ccco3)nc3c(cnn3-c3ccc(Cl)cc3)c2=O)cc1,10µM*
CCOc1ccccc1CN1CCC2(CCN([S+](=O)([O-])c3ccc(C)cc3)CC2)Oc2ccccc21,4µM*
Cc1ccc(CN2C(=O)C3(c4ccccc42)N(c2ccc(C)c(Cl)c2)C(=O)CS3(=O)=O)cc1 (centres undefined),-8%
COc1ccc(C(=O)N2CC(Oc3ccccc3-c3nc(-c4ccccc4)no3)C2)cc1,0.89µM*
Cc1ccsc1CN1CCc2nc(N(C)Cc3cccnc3)[nH]c(=O)c2CC1,i[5.79 µM]
Cc1nc(-c2ccccc2Br)cc([C@H]2CN3CC[C@H]2C[C@@H]3CNC(=O)c2ccco2)n1,-6%
COc1ccc(-c2cc([C@H]3CN4CC[C@H]3C[C@@H]4CNC(=O)NC(C)C)nc(C)n2)cc1OC,i
CCc1ccc(C(=O)c2cn(CC(=O)Nc3cc(OC)cc(OC)c3)c3ccc(CC)cc3c2=O)cc1,22%
CCC(=O)N1CCC(Cc2nc(-c3ccccc3)n[nH]2)CC1,-27%
COc1ccccc1OCCNC(=O)C1Cn2cccc2C(=O)N1Cc1cccnc1 (centres undefined),5.6µM*
C=C[C@H]1CN2CC[C@H]1C[C@@H]2CNC(=O)c1ccc(-c2ccccc2)cc1,-25%[44.1 µM]
Cc1ccc(Cn2c(C3CCN(C(=O)c4ccccc4Cl)CC3)n[nH]c2=O)cc1,-19%
CCc1ccc(N(CC)C(=O)c2sc3nc4n(c(=O)c3c2C)CCCC4)cc1,11µM*
Cc1ccc(C(=O)N2CCCC3(CCNCC3)CC2)cc1Cl,-14%
COc1ccccc1NC(=O)Cn1c(N2CCC(C)CC2)nc(C)cc1=O,-5%
COc1cc(CN2CCC3(Cc4ccccc4CNC3=O)C2)cc(OC)c1 (centres undefined),-13%
SMILES,Pf Dd2 growth
CC1Oc2ccc(NC(=O)Cc3cccs3)cc2CN(Cc2ccc(Cl)cc2)C1=O (centres undefined),i
O=C1NCc2ccccc2CC12CCCN2Cc1ccc(Cl)s1 (centres undefined),10µM*
CCCn1cc(-c2ccncc2)cc1C(=O)N1CCN(c2ccccc2OC)CC1,4µM*
O=C(Nc1cccc(C(F)(F)F)c1)OC[C@H]1C[C@@H]2CCN1C[C@@H]2c1cc(C2CCCC2)nc(-c2ccncc2)n1,2.5µM*
CC(C)n1cc(CN2CCC(CO)(Cc3ccccc3Cl)CC2)cn1,-11%
O=C(NCc1ccncc1)C1CN(S(=O)(=O)c2cccnc2)CC12CCCCC2 (centres undefined),-15%
COCCNC(=O)N1[C@@H]2CC[C@H]1CC(NC(=O)c1ccc(F)cc1)C2 (some centres undefined),-9%
CC1(C)C(=O)N(Cc2ccccc2)[C@H]2CN(Cc3ccc(C(=O)O)cc3)C[C@H]2[S+]1(=O)[O-],23%
C=C[C@H]1CN2CC[C@H]1C[C@@H]2CNC(=O)c1ccc2c(c1)OCO2,-4%[44.1 µM]
N#Cc1ccc(CN2CCCCCNC(=O)[C@@H]3CCC[C@@H]32)cc1,-20%
COc1ccc(CNC(=O)c2nc3nc(-c4ccccc4)c(Cl)cc3n2C)cc1OC,9%[44.1 µM]
C#C[C@H]1CN2CC[C@H]1C[C@@H]2CNS(=O)(=O)c1ccccc1,i
C#C[C@H]1CN2CC[C@H]1C[C@@H]2CNS(=O)(=O)c1ccc(C)cc1,-9%[44.1 µM]
COc1cc(C(=O)NCCn2cccc2-c2nc(-c3ccccc3)no2)cc(OC)c1OC,-8%
Cc1noc(C)c1CC(=O)N1CC(=O)N(C2CCCCC2)CC(OCc2ccccc2)C1 (centres undefined),-3%
CCOc1ccc(-c2nonc2NC(=O)c2ccc(C)cc2)cc1OCC,2µM*
CC(C)Oc1ccc(CNC(=O)c2ccc3c(c2)nc2n3CCCCC2)cc1,-15%
CCN(C(=O)c1sc2nc3n(c(=O)c2c1C)CCCCC3)c1ccc(OC)cc1,-8%

# Screening results: PubChem BioAssay, National Center for Advancing Translational Sciences (NCATS)
